The nature of experiment [1]: Tanguay_ZF_120hpf_SWIM_legacy: (Legacy) Oregon State University Tanguay Lab 120 Hour Post-fertilization zebrafish Assay for Swim Bladder Malformation (AID 2283654).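 Note: swim bladder malformation in each larva scored yes or no under brightfield.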 The method in brief:
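Scoring is binary for swim bladder defects at 120 hpf, by brightfield inspection of zebrafish larvae. Embryos were exposed singly from 6 hpf after pronase dechorionation, at 28C with 0.64% DMSO; mortality excluded scoring.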

The nature of experiment [2]: Tanguay_ZF_120hpf_TRUN_legacy: (Legacy) Oregon State University Tanguay Lab 120 Hour Post-fertilization zebrafish Assay for Truncated Body (AID 2283655). The method in brief: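 Binary presence/absence of truncated body is recorded at 120 hpf by brightfield, with non-mortality endpoints skipped after death. Exposure is static from 6 hpf in sealed dark plates at 28C, using dechorionated wild-type zebrafish, 0.64% DMSO.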

Experiment [3] can be described thus: Tanguay_ZF_120hpf_NC_legacy: (Legacy) Oregon State University Tanguay Lab 120 Hour Post-fertilization zebrafish Assay for Notochord and Tail Malformation (AID 2283656). The method in brief:
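Binary scoring of notochord distortion by brightfield microscopy; embryos dying were not scored. Wild-type Tropical 5D embryos, chorion removed, exposed singly and statically from 6 to 120 hpf, 28C, sealed, 0.64% DMSO.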

Read-out in experiment [4]: solute carrier (SLC10A1), SLC10A1 (gene 6554)
Briefly: LTEA_HepaRG_SLC10A1: Life Technologies and Expression Analysis (LTEA) Assay for solute carrier (SLC10A1) using HepaRG (AID 2283657; active = hit-call score of the fitted dose curve at least 0.9, where 1 is the maximum; inactive = score below 0.9). The note with it: mRNA level, 48 h; actives raise or lower the signal. The method in brief: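 SLC10A1 transcript measured by TaqMan qRT-PCR, housekeeping-normalised, after 48 h chemical treatment of human HepaRG cells. Eight concentrations (half-log, max 100 uM, 0.5% DMSO vehicle) in duplicate; fitted bidirectionally against DMSO baseline.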

Read-out in experiment [5]: matrix metalloproteinase-1 (MMP1), MMP1 (gene 4312)
Briefly: LTEA_HepaRG_MMP1: Life Technologies and Expression Analysis (LTEA) Assay for matrix metalloproteinase-1 (MMP1) using HepaRG (AID 2283658; active = hit-call score of the fitted dose curve at least 0.9, where 1 is the maximum; inactive = score below 0.9). The settings on record: mRNA level, 48 h; actives raise or lower the signal. The method in brief:
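qRT-PCR (TaqMan, Fluidigm arrays) of MMP1 transcript, normalized against three housekeeping genes and fitted in both directions relative to 0.5% DMSO vehicle. Human HepaRG cultures received duplicate 48 h exposures across 8 points, highest 100 uM with half-log steps.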

Experiment [6] deals with Thyroperoxidase (TPO), gene 54314. Briefly: CCTE_Simmons_AUR_rTPO: CCTE's Amplex UltraRed Assay for Thyroperoxidase (TPO) Inhibition, Simmons Lab (AID 2283662).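 Note: potency for loss of signal meaning inhibition of peroxidase activity.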 The method in brief:
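Cell-free peroxidase activity assay using rat thyroid gland microsomes with excess H2O2 (300 uM) and 25 uM Amplex UltraRed. Compounds tested from 5 nM to 87.5 uM; fluorescence measured after 30 min at 37C, analysed relative to DMSO baseline.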

Experiment [7] in a line: CCTE_Simmons_CellTiterGLO_HEK293T: Viability Assessment in CCTE's Assays for Thyroperoxidase (TPO) Inhibition, Simmons Lab (AID 2283665).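 For AC50: cells exposed to compound for 24 h before readout; actives reduce ATP signal below DMSO vehicle meaning cytotoxicity.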 The method in brief: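 Luciferase-coupled ATP content after 24 h exposure gives viability; 8-point series from 5 nM to 87.5 uM final in 0.5% DMSO. Human HEK293T cells, 1% FBS medium, three biological replicates, dichlone positive control.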
For orientation: Cellular ATP, detected with luciferase, serves as a proxy for viable cell number.

Experiment [8] in a line: Tanguay_ZF_120hpf_TR_legacy: (Legacy) Oregon State University Tanguay Lab 120 Hour Post-fertilization zebrafish Assay for Touch Response (AID 2283667). The method in brief: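 Binary touch-response endpoint in larvae at 120 hpf after static waterborne exposure from embryo stage (28°C, 0.64% DMSO vehicle, 5 uM trimethyltin chloride as positive control); embryos dead at 24 or 120 hpf excluded; fitted as gain versus DMSO.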

Read-out in experiment [9]: Cytochrome P450 (CYP24A1_1), CYP24A1 (gene 1591)
The experiment in a line: LTEA_HepaRG_CYP24A1_1: Life Technologies and Expression Analysis (LTEA) Assay for Cytochrome P450 (CYP24A1_1) using HepaRG (AID 2283671; active = hit-call score of the fitted dose curve at least 0.9, where 1 is the maximum; inactive = score below 0.9). The settings on record: mRNA level, 48 h; actives raise or lower the signal. The method in brief:
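Differentiated human HepaRG cells were exposed in duplicate for 48 h in serum-free induction medium to eight concentrations (top 100 uM, half-log steps, 0.5% DMSO). CYP24A1 mRNA was quantified by TaqMan qRT-PCR, normalized to ACTB, GAPDH and POLR2A, and fitted bidirectionally versus DMSO.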

Experiment [10] is described as follows: CCTE_Padilla_ZF_144hpf_TERATOSCORE: (Legacy) CCTE's 144 Hour Post-fertilization zebrafish Assay Teratoscore, Padilla Lab (AID 2283679; active = hit-call score of the fitted dose curve at least 0.9, where 1 is the maximum; inactive = score below 0.9;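 note: zebrafish embryos with chorions exposed by immersion from 6-8 hpf to 5 dpf with daily renewal; teratogenicity score from eye scoring of death hatching and malformations at 144 hpf; higher score means more developmental defects relative to DMSO baseline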). The method in brief: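 Larvae scored by eye at 144 hpf for death, hatching and malformations after a day in clean Hanks'. Before that, daily-renewed exposure at 80 uM (0.4% DMSO, 26C) from roughly 6-8 hpf through 5 dpf, 4 embryos per chemical.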

Among the data in PubChem BioAssay (EPA / NIEHS) are outcome and AC50 values, retold here.

Records with an inconclusive call do not appear. The source made the active and inactive calls. Rule for the calls, unless noted: active = hit-call score of the fitted dose curve at least 0.9, where 1 is the maximum; inconclusive = response in the unintended direction; inactive = score below 0.9.

With `O=C(O)CC(O)(CC(=O)O)C(=O)O`, the outcome in experiment [1], in experiment [2] and in [3] was inactive.

With `CCCCC(CC)COC(=O)CCCCCCCC(=O)OCC(CC)CCCC` (centres undefined), the call in experiment [1] and in [2] was inactive.

As for `COC(=O)CCC(=O)OC`, the result in experiment [1], in [2] and in [3] was inactive.

On to `COC(=O)CCCC(=O)OC`, for which the result in [1], in [2] and in experiment [3] was inactive.

On to `O=[Si]=O`, for which the call in [1], in experiment [2] and in experiment [3] was inactive.

Regarding `COc1ccc(OC(F)(F)F)cc1CN[C@H]1CCCN[C@H]1c1ccccc1`, the molecule was classed as inactive in experiment [1] and in [2].

On to `OCC(O)CO`, for which the result in experiment [1], in experiment [2] and in experiment [3] was inactive.

`Cc1occc(=O)c1O`: the result in experiment [1], in experiment [2], in experiment [3], in experiment [4], in experiment [5] and in [7] was inactive. For the same molecule, the outcome in experiment [8] and in experiment [9] was inactive. Also, in [6], the half-maximal activity concentration (AC50) (usually the concentration at which the activity in the assay is half-maximal) was 21.7 µM (active).

Take `CCOCCOCCO`: the call in experiment [1], in [2] and in experiment [3] was inactive.

For the molecule `C=CCc1ccc(OC)c(OC)c1`, the call in experiment [1], in [2] and in [3] was inactive.

Consider `O=C(O)c1cccnc1`, for which the molecule was classed as inactive in [1], in [2] and in experiment [3].

`Nc1nc(Cl)nc2c1ncn2[C@H]1C[C@H](O)[C@@H](CO)O1`: the molecule was classed as inactive in [1], in [2] and in experiment [3].

Consider `NC(=Nc1ccccc1)Nc1ccccc1`, for which the call in experiment [1], in experiment [2] and in [3] was inactive.

With `CN(C)C(=O)NC1(c2ccccc2)CCN(CCC[C@]2(c3ccc(Cl)c(Cl)c3)CCCN(C(=O)c3ccccc3)C2)CC1`, the call in experiment [1], in experiment [2] and in [3] was inactive.

In the case of `O=C(O)CN(CC(=O)O)CC(=O)O`, the molecule was classed as inactive in [1], in [2] and in [3].

In the case of `CCCC(=O)O`, the outcome in experiment [1], in [2] and in experiment [3] was inactive.

As for `O=C1NC(=O)C(c2ccccc2)(c2ccccc2)N1`, the molecule was classed as inactive in experiment [1], in [2] and in experiment [3].

Consider `CS(=O)(=O)c1ccc([C@@H](C[C@H]2CCC(=O)C2)C(=O)Nc2cnccn2)cc1Cl`, for which the outcome in [1], in [2] and in experiment [3] was inactive.

Regarding `CC(COCC(C)OC(=O)c1ccccc1)OC(=O)c1ccccc1` (centres undefined), the result in experiment [1] and in [2] was inactive.

For the molecule `CCN(CC)CCOc1ccc(C(=C(Cl)c2ccccc2)c2ccccc2)cc1`, the molecule was classed as inactive in [1], in experiment [2] and in [3].

As for `O=C(NS(=O)(=O)/C=C/c1cccs1)c1ccc(F)cc1Br`, the call in [1], in experiment [2] and in [3] was inactive.

As to `CCCCCCCC(=O)OC`, the call in experiment [1], in experiment [2] and in experiment [3] was inactive.

Consider `CC(=O)CC(c1ccccc1)c1c(O)c2ccccc2oc1=O` (centres undefined), for which the result in [1] and in experiment [2] was inactive.

Turning to `CCCCc1nc2cccnc2n1Cc1ccc(-c2ccccc2-c2nnn[nH]2)cc1`, the call in experiment [1] and in [2] was inactive.

For `NCCOCCOCCN`, the call in [1] and in experiment [2] was inactive.

Take `O=C(O)c1[nH]n(-c2ccc(S(=O)(=O)O)cc2)c(=O)c1N=Nc1ccc(S(=O)(=O)O)cc1`: the call in experiment [1], in experiment [2] and in experiment [3] was inactive.

`CC(C)COC(=O)CCCCC(=O)OCC(C)C`: the result in [1], in experiment [2] and in experiment [3] was inactive.

As for `C#CC(O)C(CC)CCCC` (centres undefined), the molecule was called inactive in [1], in experiment [2] and in [3].

On to `CC(=O)OC1CC(C)OC(C)O1` (centres undefined), for which the outcome in [1], in experiment [2] and in [3] was inactive.

Take `CC(=O)[C@@]1(O)CC[C@H]2[C@@H]3CCC4=CC(=O)CC[C@]4(C)[C@H]3CC[C@@]21C`: the call in [1], in experiment [2], in experiment [3] and in experiment [8] was inactive.

As for `CCCCCCCCCC[N+](C)(C)[O-]`, the result in [1], in experiment [2], in experiment [3], in experiment [4], in [5] and in [8] was inactive. Also, the result in [9] was inactive.

Consider `CCCCCCC(CCCCCCCCCCC(=O)OCC(COC(C)=O)OC(C)=O)OC(C)=O` (centres undefined), for which the result in experiment [1], in [2], in [3], in experiment [4], in experiment [5] and in experiment [9] was inactive. Moreover, in experiment [10], the AC50 was 7.74 µM (active).

`S=c1[nH]c2ccccc2s1`: the molecule was classed as inactive in [1] and in experiment [7]. For the same molecule, the AC50 in experiment [2] was 11.4 µM (active); in [3], 51.8 µM (active); in experiment [6], 0.433 µM (active); in [8], 12.3 µM (active).

In the case of `Oc1ccccc1O`, the result in experiment [1], in experiment [2], in experiment [3] and in [8] was inactive. Also, the AC50 in experiment [6] is 0.84 µM (active); in [7], 34.4 µM (active).

As to `OCC(CO)n1cnc(-c2ccc(F)cc2)c1-c1ccnc(Oc2ccccc2)n1`, the molecule was called inactive in [1], in [2], in [3] and in experiment [8].

With `CCCCCCCCCCCCCCCCO`, the call in experiment [1], in experiment [2], in experiment [3] and in experiment [8] was inactive.

As for `O=C1O[C@H]([C@H](O)CO)C(O)=C1O`, the result in experiment [1], in experiment [2], in experiment [3], in [7] and in [8] was inactive. Further, in experiment [6], the AC50 is 43.8 µM (active).

`CC(C)NCC(O)c1ccc(O)c(O)c1` (centres undefined): the molecule was called inactive in [1], in [2], in experiment [3] and in [7]. In addition, in experiment [6], the AC50 was 0.616 µM (active).

As for `CN(C)C(=O)NC1(c2ccccc2)CCN(CC[C@@]2(c3ccc(F)c(F)c3)CN(C(=O)c3ccccc3)CCO2)CC1`, the call in experiment [1], in [2], in experiment [3] and in experiment [8] was inactive.

In the case of `CCCCC(CC)COP(=O)(OCC(CC)CCCC)OCC(CC)CCCC` (centres undefined), the call in [1], in experiment [2], in experiment [3] and in experiment [8] was inactive.

Regarding `O=C(Oc1ccccc1)c1cccc(C(=O)Oc2ccccc2)c1`, the molecule was called inactive in experiment [1], in experiment [2], in [3] and in experiment [8]. For the same molecule, in experiment [10], the AC50 is 9.15 µM (active).
